PubChem BioAssay
Calls of active or inactive are those of the source. Unless noted, how the calls were made is not given here.

Columns and labels:
[1] = compounds altering circadian rhythm period length – cell-based, LOPAC library, luminescence reporter (AID 2774); conditions: circadian reporter cells, at 7 µM, actives lie on both sides;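 further: values are relative to mean of DMSO wells on each plate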
[2] = test system: Hepatitis C virus NS3 helicase; assay: blockers of NS3h binding to ssDNA – biochemical, fluorescence polarization, LOPAC1280 library, primary screen (AID 687035; in the data active means inhibition above about 37%); conditions: Purified HCV NS3 helicase, Cy5-dT15 ssDNA binding fluorescence polarization; stronger effect = higher value; concentration not given here
[3] = compounds altering Cy5-DNA-NS3h complex signal – biochemical, LOPAC1280, artefact control for HCV NS3 helicase inhibitor project (AID 687037); conditions: Cy5-DNA-NS3h complex fluorescence interference counterscreen
[4] = viability loss with induced miR-34 in A549 – imaging, A549 dox-inducible miR-34, nuclei and caspase counts, primary screen (AID 1347080;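 active means compounds whose cell count with miR-34 switched on is under 0.7 times the count with it off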); conditions: A549 miR-34 inducible, Hoechst nuclei count, 48 h
[5] = blockers of cellular phospholipid synthesis – cell-based, LOPAC library, screen 4, primary screen (AID 1347384); conditions: animal cells, phospholipid biosynthesis inhibition screen; at 10 µM
[6] = galactose survival enhancers in mitochondrial complex I cybrids – cell-based, galactose medium, ATP luminescence, primary screen (AID 1645843;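 active means z-score of at least 1.8 in each of two replicates, scored against plate mean and spread of sample wells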;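 further: positive z means more ATP and so rescue of galactose-driven cybrid death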); conditions: complex I mutant cybrid cells, 72 h, stronger effect = higher value
[7] = stronger effect = lower value, cell number ratio, induced over uninduced
[8] = measured here: relative caspase fold change +Dox/-Dox
[9] = measured here: total cells with miR-34 induction, stronger effect = lower value
[10] = measured here: total cells without miR-34 induction

Compound	period change [1]	inhibition [2]	fluorescence ratio (interference) [3]	fold change [4, 7]	fold change [4, 8]	cell count [4, 9]	cell count [4, 10]	outcome [5]	z-score [6]
Fc1ccc(CN(C2=NCCN2)c2c(Cl)cccc2Cl)cc1	-0.015 h (inactive)	1% (inactive)	1 (inactive)	0.978 (inactive)	0.985	8870	9060	inactive	-0.75 (inactive)
CNC(=O)[C@H]1O[C@@H](n2cnc3c(NCc4ccc(N)cc4)ncnc32)C(O)[C@H]1O (stereo not given in full)	-0.095 h (inactive)	-2% (inactive)	1 (inactive)	1 (inactive)	1.7	9670	9680	inactive	0.09 (inactive)
O=C(O)CCCC[C@@H]1CCSS1	0.11 h (inactive)	0% (inactive)	1 (inactive)	0.958 (inactive)	0.931	9120	9520	inactive	0.53 (inactive)
CC(=O)N[C@H](C(=O)O)C(C)(C)SN=O	0.185 h (inactive)	-4% (inactive)	1 (inactive)	1.07 (inactive)	1.19	11100	10400	inactive	-0.22 (inactive)
COc1ccccc1N1CCN(CCN(C(=O)c2ccc(F)cc2)c2ccccn2)CC1	0.22 h (inactive)	-4% (inactive)	0.9 (inactive)	1.08 (inactive)	1.52	10200	9450	inactive	-0.25 (inactive)
CNc1cc(NS(=O)(=O)c2ccc(N)cc2)nc(NC)n1	-0.065 h (inactive)	-3% (inactive)	1 (inactive)	1.09 (inactive)	0.965	9150	8390	inactive	0.695 (inactive)
C=CCN1CCc2c(cc(O)c(O)c2Br)[C@@H](c2ccccc2)C1	0.175 h (inactive)	-2% (inactive)	1 (inactive)	1.09 (inactive)	2.06	5920	5430	inactive	-1.42 (inactive)
N=C(N)c1ccc(N)cc1	-0.005 h (inactive)	-2% (inactive)	1 (inactive)	0.998 (inactive)	2.25	8960	8980	inactive	-0.075 (inactive)
Cc1nc(N=Nc2ccc(S(=O)(=O)O)cc2S(=O)(=O)O)c(COP(=O)(O)O)c(C=O)c1O	0.055 h (inactive)	0% (inactive)	1 (inactive)	0.994 (inactive)	1.49	9390	9440	inactive	0.795 (inactive)
C#CCn1c(=O)c2c(ncn2C)n(C)c1=O	-0.07 h (inactive)	-1% (inactive)	1 (inactive)	0.971 (inactive)	0.997	10100	10400	inactive	0.15 (inactive)
O=C(O)C1CCNCC1	-0.105 h (inactive)	-2% (inactive)	1 (inactive)	1.1 (inactive)	0.954	10700	9760	inactive	0.31 (inactive)
CC(=O)SCC[N+](C)(C)C	0.015 h (inactive)	0% (inactive)	1 (inactive)	1.01 (inactive)	2.3	10500	10400	inactive	0.495 (inactive)
C[N+](C)(C)CC=O	-0.2 h (inactive)	-5% (inactive)	0.9 (inactive)	1 (inactive)	1.36	10200	10200	inactive	0.245 (inactive)
CCNC(=O)[C@H]1O[C@@H](n2cnc3c(N)nc(NCCc4ccc(CCC(=O)O)cc4)nc32)C(O)[C@H]1O (stereo not given in full)	0.1 h (inactive)	0% (inactive)	1 (inactive)	0.963 (inactive)	1.23	9660	10000	inactive	0.485 (inactive)
Nc1cc(Cl)c(NC2=NCCN2)c(Cl)c1	0.07 h (inactive)	-4% (inactive)	0.9 (inactive)	1.02 (inactive)	1.68	11100	10900	inactive	0.705 (inactive)
O=C(O)Cc1ccc(O)c(O)c1	-0.08 h (inactive)	-1% (inactive)	1 (inactive)	0.965 (inactive)	1.22	9890	10200	inactive	-0.87 (inactive)
CNCC[C@H](Oc1ccc(C(F)(F)F)cc1)c1ccccc1	0.185 h (inactive)	-2% (inactive)	1 (inactive)	1.08 (inactive)	0.944	7270	6730	inactive	-0.925 (inactive)
CN(C)C(N)=NCCC[C@H](N)C(=O)O	-0.14 h (inactive)	-2% (inactive)	1 (inactive)	0.963 (inactive)	1.27	9830	10200	inactive	0.265 (inactive)
CC1=C(C(=O)O)N2C(=O)[C@@H](NC(=O)C(N)C3=CCC=CC3)[C@H]2SC1 (stereo not given in full)	-0.045 h (inactive)	0% (inactive)	1 (inactive)	1.02 (inactive)	1.79	10500	10300	inactive	-0.29 (inactive)
OC[C@H]1O[C@@H](n2cnc3cncnc32)[C@H](O)[C@@H]1O	0.1 h (inactive)	-4% (inactive)	1 (inactive)	1.03 (inactive)	1.29	10800	10600	inactive	-0.28 (inactive)
O=C(c1ccc2c(c1)OCCO2)N1CCCCC1	-0.22 h (inactive)	-1% (inactive)	1 (inactive)	1.07 (inactive)	1.38	9110	8530	inactive	0.315 (inactive)
CC(C)C[C@H](NC(=O)[C@H](O)[C@H](N)Cc1ccccc1)C(=O)O	-0.01 h (inactive)	-2% (inactive)	1 (inactive)	1.02 (inactive)	0.988	10100	9920	inactive	0.245 (inactive)
CN1CCC2(CCN3CCc4c(oc5ccccc45)C3C2)N(C)C1=O (stereo not given)	0.125 h (inactive)	3% (inactive)	1 (inactive)	1.04 (inactive)	0.751	7560	7300	inactive	-0.87 (inactive)

Compound	period change [1]	inhibition [2]	fluorescence ratio (interference) [3]	fold change [4, 7]	fold change [4, 8]	cell count [4, 9]	cell count [4, 10]	outcome [5]	z-score [6]
O=C(O)CC1CCCc2ccccc2C1O (stereo not given)	0.085 h (inactive)	-4% (inactive)	1 (inactive)	1.02 (inactive)	1.73	10700	10500	inactive	0.315 (inactive)
O=c1cc(-c2ccccc2)[nH]c2nc(Cl)ccc12	-0.07 h (inactive)	-3% (inactive)	1 (inactive)	0.977 (inactive)	1.95	3650	3740	inactive	-0.5 (inactive)
N[C@@H](Cc1cnc[nH]1)C(=O)O	0.03 h (inactive)	0% (inactive)	1.1 (inactive)	0.99 (inactive)	1.08	9970	10100	inactive	0.865 (inactive)
Nc1ccc(N2C(=O)c3ccccc3C2=O)c(Cl)c1	0.15 h (inactive)	0% (inactive)	1 (inactive)	0.973 (inactive)	1.66	10200	10500	inactive	0.45 (inactive)
CC(N)=NCCCC[C@@H](N)C(=O)O	0.055 h (inactive)	-4% (inactive)	0.9 (inactive)	1.08 (inactive)	1.26	11400	10600	inactive	0.39 (inactive)
O=C(O)C1CN(CCCP(=O)(O)O)CCN1 (stereo not given)	0.255 h (inactive)	1% (inactive)	1 (inactive)	0.99 (inactive)	1.52	10000	10100	inactive	0.45 (inactive)
NC(=O)C(=O)O	0.025 h (inactive)	-7% (inactive)	0.9 (inactive)	1.05 (inactive)	1.23	10900	10300	inactive	0.585 (inactive)
O=c1[nH]c2cc(Cl)ccc2c(O)c1-c1ccc(Oc2ccccc2)cc1	-0.015 h (inactive)	-2% (inactive)	1 (inactive)	1.06 (inactive)	0.974	10400	9850	inactive	0.965 (inactive)
NCCS(=O)O	0.035 h (inactive)	-3% (inactive)	1 (inactive)	1 (inactive)	0.978	10600	10500	inactive	0.415 (inactive)
N#C/C(=C\c1ccc(O)c(O)c1)C(=O)NCCc1ccccc1	-0.04 h (inactive)	2% (inactive)	0.9 (inactive)	1.09 (inactive)	0.996	7900	7250	inactive	-1.06 (inactive)
O=c1cc(O)cc(/C=C/c2ccc(O)c(O)c2)o1	-0.02 h (inactive)	-1% (inactive)	1 (inactive)	1.09 (inactive)	1.07	9040	8270	inactive	-0.475 (inactive)
Cn1ccnc1	0.39 h (inactive)	-2% (inactive)	0.9 (inactive)	1.1 (inactive)	0.769	11100	10000	inactive	0.675 (inactive)
COc1ccccc1N1CCN(CCCNc2c(C)c(=O)n(C)c(=O)n2C)CC1	-0.1 h (inactive)	-5% (inactive)	1 (inactive)	0.886 (inactive)	2.76	8920	10100	inactive	0.025 (inactive)
CC(C)COC(=O)OCN1C(=O)CN(CCN2CC(=O)N(COC(=O)OCC(C)C)C(=O)C2)CC1=O	-0.045 h (inactive)	1% (inactive)	1 (inactive)	0.995 (inactive)	1.59	8180	8220	inactive	0.435 (inactive)
CCN1C(=O)C=CC1=O	0.135 h (inactive)	-3% (inactive)	1 (inactive)	0.985 (inactive)	1.06	9620	9760	inactive	-0.99 (inactive)
CC1C(=O)N(C)C(=O)c2nc[nH]c21 (stereo not given)	0.13 h (inactive)	-3% (inactive)	0.9 (inactive)	0.928 (inactive)	1.21	9940	10700	inactive	0.22 (inactive)
NC/C=C\C(=O)O	0.03 h (inactive)	-3% (inactive)	1 (inactive)	1.03 (inactive)	1.8	9360	9050	inactive	-1.38 (inactive)
Cc1cc(NC(=O)Nc2ccc3c(ccn3C)c2)sn1	-0.055 h (inactive)	-1% (inactive)	0.9 (inactive)	1.07 (inactive)	1.78	9080	8470	inactive	0.19 (inactive)
O=Nc1ccc2oc(=O)ccc2c1	-0.05 h (inactive)	-2% (inactive)	1 (inactive)	1.06 (inactive)	0.992	10200	9600	inactive	-1.25 (inactive)
O=c1[nH]ccc2c(O)cccc12	0.03 h (inactive)	-3% (inactive)	0.9 (inactive)	1.09 (inactive)	1.24	10100	9200	inactive	0.02 (inactive)
CC(=O)C(C)=O	-0.125 h (inactive)	-3% (inactive)	1 (inactive)	1.06 (inactive)	0.938	10100	9490	inactive	0.23 (inactive)
O=C(O)Cc1c[nH]c2ccc(O)cc12	-0.095 h (inactive)	-2% (inactive)	1 (inactive)	1.08 (inactive)	0.669	9930	9210	inactive	0.08 (inactive)
